# Several values for one entry are separate records, joined by “and”; a condition that tells them apart may be missing. Identical values can stand only once. Activity calls are given as the source filed them.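 Rule for the calls, unless noted: active = compounds whose cell count with miR-34 switched on is under 0.7 times the count with it off; inactive = the rest.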
# Assays:
# [1] = molecular target: 6-phosphogluconate dehydrogenase, decarboxylating (Homo sapiens) (UniProt P52209); assay: 6PGD enzyme inhibitors, primary screen, biochemical, human, recombinant enzyme, NADPH absorbance (AID 1159550;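 active = at least 20% inhibition of 6-phosphogluconate dehydrogenase activity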); conditions: recombinant 6PGD, NADPH absorbance 341 nm; at 10 µM; stronger effect = higher value
# Chain of 6-phosphogluconate dehydrogenase, decarboxylating (Homo sapiens) (P52209 whole entry, looked up): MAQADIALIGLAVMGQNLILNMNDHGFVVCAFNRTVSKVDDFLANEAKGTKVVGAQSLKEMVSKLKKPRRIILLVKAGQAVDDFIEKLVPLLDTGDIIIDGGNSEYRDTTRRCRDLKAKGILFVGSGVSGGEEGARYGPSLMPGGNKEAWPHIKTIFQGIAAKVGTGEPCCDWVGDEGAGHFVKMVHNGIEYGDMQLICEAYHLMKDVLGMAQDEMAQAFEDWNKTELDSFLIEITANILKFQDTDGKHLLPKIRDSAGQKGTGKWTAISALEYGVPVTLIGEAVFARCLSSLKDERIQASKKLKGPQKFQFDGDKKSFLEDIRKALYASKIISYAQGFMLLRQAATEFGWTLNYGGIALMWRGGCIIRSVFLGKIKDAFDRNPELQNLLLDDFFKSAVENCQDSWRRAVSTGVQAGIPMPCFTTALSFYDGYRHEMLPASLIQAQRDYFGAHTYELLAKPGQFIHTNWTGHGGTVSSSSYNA
# [2] = sensitizers of A549 cells to miR-34 induction, primary screen, imaging, A549 dox-inducible miR-34, nuclei and caspase counts (AID 1347080); conditions: A549 miR-34 inducible, Hoechst nuclei count, 48 h
# [3] = molecular target: NAD(+) hydrolase SARM1 (Homo sapiens) (UniProt Q6SZW1); assay: SARM1 TIR NADase inhibitors, cell lysate, NAD-Glo luminescence (AID 1508614;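 active = compound whose remaining NAD level is above about 45 nM, limit read from the data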;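 note: higher remaining NAD means stronger inhibition of SARM1 NADase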); conditions: SAM-TIR HEK293T lysate NADase, at 1 µM, stronger effect = higher value
# Chain of NAD(+) hydrolase SARM1 (Homo sapiens) (Q6SZW1 whole entry, looked up, the tested form may be a part): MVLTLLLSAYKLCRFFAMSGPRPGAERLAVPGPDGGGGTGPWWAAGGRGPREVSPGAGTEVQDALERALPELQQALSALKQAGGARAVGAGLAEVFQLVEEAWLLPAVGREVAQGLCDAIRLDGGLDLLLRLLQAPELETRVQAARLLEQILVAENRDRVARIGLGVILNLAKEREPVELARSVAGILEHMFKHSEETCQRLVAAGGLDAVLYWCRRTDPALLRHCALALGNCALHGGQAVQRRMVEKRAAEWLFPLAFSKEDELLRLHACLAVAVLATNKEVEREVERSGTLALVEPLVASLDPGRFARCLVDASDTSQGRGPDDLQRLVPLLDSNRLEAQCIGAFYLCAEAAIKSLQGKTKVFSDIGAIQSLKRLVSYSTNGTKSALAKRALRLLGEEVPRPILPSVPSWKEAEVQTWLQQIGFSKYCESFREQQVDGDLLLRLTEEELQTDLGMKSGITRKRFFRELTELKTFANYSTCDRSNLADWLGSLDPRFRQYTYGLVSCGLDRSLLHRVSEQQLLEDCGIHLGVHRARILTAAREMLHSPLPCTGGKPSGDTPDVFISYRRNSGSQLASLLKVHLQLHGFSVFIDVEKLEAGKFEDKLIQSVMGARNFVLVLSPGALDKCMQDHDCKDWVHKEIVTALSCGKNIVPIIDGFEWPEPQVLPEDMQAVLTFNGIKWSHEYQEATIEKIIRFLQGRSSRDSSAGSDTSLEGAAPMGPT
# [4] = molecular target: Mitogen-activated protein kinase 7 (Homo sapiens) (UniProt Q13164); assay: ERK5 transactivation activators in reporter cells, primary screen, cell-based, HTS (AID 1508626;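 active = luciferase signal above three times the same-plate solvent-only control wells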;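 note: luciferase driven by Gal4-ERK5 fusion binding five Gal4 sites before minimal TATA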); conditions: HeLa Gal4-ERK5 transactivation, 18 h, at 5 µM, stronger effect = higher value
# Chain of Mitogen-activated protein kinase 7 (Homo sapiens) (Q13164 whole entry, looked up, the tested form may be a part): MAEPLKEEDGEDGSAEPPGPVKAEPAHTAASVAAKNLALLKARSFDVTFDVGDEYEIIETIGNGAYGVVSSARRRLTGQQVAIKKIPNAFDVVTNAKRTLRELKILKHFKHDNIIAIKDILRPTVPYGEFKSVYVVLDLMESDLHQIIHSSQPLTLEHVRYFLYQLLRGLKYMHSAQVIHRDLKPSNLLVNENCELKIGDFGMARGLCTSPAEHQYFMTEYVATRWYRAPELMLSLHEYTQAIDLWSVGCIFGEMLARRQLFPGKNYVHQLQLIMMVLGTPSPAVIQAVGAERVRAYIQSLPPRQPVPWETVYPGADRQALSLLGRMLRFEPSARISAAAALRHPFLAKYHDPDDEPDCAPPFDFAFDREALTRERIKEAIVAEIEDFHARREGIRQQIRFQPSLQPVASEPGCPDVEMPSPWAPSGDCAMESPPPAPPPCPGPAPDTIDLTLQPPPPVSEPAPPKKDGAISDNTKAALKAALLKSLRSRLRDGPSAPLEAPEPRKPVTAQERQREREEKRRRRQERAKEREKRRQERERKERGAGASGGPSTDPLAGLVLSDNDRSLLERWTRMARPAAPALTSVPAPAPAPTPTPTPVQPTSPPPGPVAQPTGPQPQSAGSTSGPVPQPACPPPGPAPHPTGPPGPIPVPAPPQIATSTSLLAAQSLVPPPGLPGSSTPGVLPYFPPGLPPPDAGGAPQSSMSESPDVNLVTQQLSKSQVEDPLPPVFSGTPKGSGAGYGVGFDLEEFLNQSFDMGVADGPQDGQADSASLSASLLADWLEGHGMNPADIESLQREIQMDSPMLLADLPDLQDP
# [5] = viability rescue of complex I mutant cybrids, primary screen, cell-based, galactose medium, ATP luminescence (AID 1645843;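 active = z-score of at least 1.8 in each of two replicates, scored against plate mean and spread of sample wells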;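 note: positive z means more ATP and so rescue of galactose-driven cybrid death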); conditions: complex I mutant cybrid cells, 72 h, stronger effect = higher value
# [6] = liver-stage malaria parasite growth inhibition, primary screen, cell-based, HepG2, luciferase luminescence, HepG2 viability (AID 624349; in the data active = parasite load remaining mostly below about 12%, no sharp cut-off; inactive = mostly above about 10%;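 note: 100% = mean of DMSO negative control wells on the same plate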); conditions: P. berghei liver stage in HepG2, luciferase luminescence, concentration not given here; parasite load remaining: stronger effect = lower value; viability: measured here: HepG2 viability without parasites
# [7] = survival rescue of mitochondrial mutant cells in low glucose, primary screen, MELAS cybrids, Rieske KO mouse fibroblasts, CellTiter-Glo (AID 1508586;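 active = mean z-score across replicates of 1.96 or higher in either the MELAS or the Rieske mutant cell line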;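 note: z relative to plate mean and SD of compound and empty wells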)
# [8] = LFS_MB_P medulloblastoma growth inhibition, cell-based, chromothripsis tumors, cisplatin or BGB combos (AID 1671449; in the data active = inhibition above about 80%;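 note: cells exposed for 96 hours; 0% = vehicle DMSO and 100% = killing by high DMSO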); conditions: LFS_MB_P medulloblastoma cells
# [9] = HDN33 neuroblastoma growth inhibition, cell-based, chromothripsis tumors, cisplatin or BGB combos (AID 1671450; in the data active = inhibition above about 80%;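 note: cells exposed to compound for four days; 0% = vehicle DMSO and 100% = cell killing by high DMSO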); conditions: HDN33 neuroblastoma cells, stronger effect = higher value
# [10] = ICB984 medulloblastoma cell growth inhibition, synergistic combos for chromothripsis tumors, cisplatin or BGB combos (AID 1671451; call rule not given here;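 note: cells exposed for 96 hours before readout; 0% = vehicle DMSO and 100% = killing by high DMSO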); conditions: ICB984 medulloblastoma cells, drug combinations, stronger effect = higher value
# [11] = LFS_MB_1R medulloblastoma cell growth inhibition, synergistic combos for chromothripsis tumors, cisplatin or BGB combos (AID 1671452; in the data active = inhibition above about 80%;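 note: cells exposed for 96 hours before readout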); conditions: LFS_MB_1R medulloblastoma cells, stronger effect = higher value
# [12] = HTB85 osteosarcoma cell growth inhibition, synergistic combos for chromothripsis tumors, BGB or cisplatin IC20 combos (AID 1671453; in the data active = inhibition above about 80%;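 note: cells exposed for 96 hours before readout; 0% = vehicle DMSO and 100% = high DMSO killing control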); conditions: HTB85 osteosarcoma cells, drug combinations, stronger effect = higher value
# [13] = MDA-MB-436 breast carcinoma cell growth inhibition, synergistic combos for chromothripsis tumors, BGB or cisplatin combos (AID 1671458; call rule not given here;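 note: cells exposed for 96 hours; 0% = vehicle DMSO and 100% = killing by high DMSO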); conditions: MDA-MB-436 breast carcinoma growth inhibition, drug combinations, stronger effect = higher value
# [14] = growth inhibition of BT084 medulloblastoma cells, cell-based, ICGC_MB145, cisplatin and BGB IC40 combos (AID 1671461; in the data active = inhibition above about 80%;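 note: cells exposed to drugs for 96 hours; 0% = vehicle DMSO and 100% = high DMSO full killing control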); conditions: drug combinations, stronger effect = higher value
# [15] = growth inhibition of RCMB18 medulloblastoma cells, cell-based, cisplatin and BGB IC40 combos (AID 1671462; in the data active = inhibition above about 80%;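 note: cells exposed to compound for four days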); conditions: stronger effect = higher value
# [16] = growth inhibition of CRL1545 osteosarcoma cells, cell-based, cisplatin and BGB IC20 combos (AID 1671464; in the data active = inhibition above about 80%;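 note: cells exposed to compound for 96 hours before readout; 0% = vehicle DMSO and 100% = high DMSO killing control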); conditions: stronger effect = higher value
# [17] = hESC survival regulators, cell-based (AID 493140; call rule not given here;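 note: cells exposed to compounds for four days before counting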); conditions: human embryonic stem cell survival screen; stronger effect = higher value
# [18] = stronger effect = lower value, cell number ratio, induced over uninduced
# [19] = measured here: relative caspase fold change +Dox/-Dox
# [20] = measured here: total cells with miR-34 induction, stronger effect = lower value
# [21] = measured here: total cells without miR-34 induction
# [22] = MELAS cybrid survival, CellTiter-Glo 48 h, stronger effect = higher value
# [23] = Rieske KO mouse fibroblast survival, CellTiter-Glo 72 h
# [24] = measured here: combination with BGB IC40, at 0.05 µM
# [25] = measured here: with BGB IC20 combination, at 0.5 µM
# [26] = measured here: with cisplatin IC20 combination, at 0.5 µM
# [27] = measured here: combination with cisplatin, at 0.5 µM
smiles,measurement,setting,value
N[C@@H](Cc1c[nH]c2ccccc12)C(=O)O,inhibition,[1],3.98% (inactive)
same,fold change,[2]; [18],0.995 (inactive)
same,fold change,[2]; [19],0.835
same,cell count,[2]; [20],9660
same,cell count,[2]; [21],9710
same,remaining NAD,[3],10 nM (inactive)
same,luciferase signal,[4],136 AU (inactive)
same,z-score,[5],0.315 (inactive)
C=C1CC[C@H](O)C/C1=C/C=C1\CCC[C@]2(C)[C@@H]([C@H](C)/C=C/[C@H](C)C(C)C)CC[C@@H]12,parasite load remaining,[6],50.6% (inactive)
same,viability,[6],130%
same,inhibition,[1],12.3% (inactive)
same,fold change,[2]; [18],0.934 (inactive)
same,fold change,[2]; [19],1.53
same,cell count,[2]; [20],7580
same,cell count,[2]; [21],8110
same,remaining NAD,[3],10 nM (inactive)
same,luciferase signal,[4],144 AU (inactive)
COC1C(OC(N)=O)C(O)C(Oc2ccc3c(O)c(NC(=O)c4ccc(O)c(CC=C(C)C)c4)c(=O)oc3c2C)OC1(C)C (stereo not given),inhibition,[1],-15.7% (inactive)
same,fold change,[2]; [18],0.913 (inactive) and 0.926 (inactive)
same,fold change,[2]; [19],2.12 and 1.18
same,cell count,[2]; [20],9290 and 8980
same,cell count,[2]; [21],10200 and 9700
same,z-score,[7]; [22],-0.751 (inactive) and -0.28 (inactive)
same,z-score,[7]; [23],-1.31 and -0.896
same,z-score,[5],0.215 (inactive)
same,inhibition,"[8]; at 0.5 µM, stronger effect = higher value",-3.51% (inactive)
same,inhibition,"[8]; measured here: combination with BGB IC20, at 0.005 µM",-14%
same,inhibition,"[8]; measured here: combination with BGB IC40, at 0.005 µM",-18.4%
same,inhibition,[8]; [24],-8.09%
same,inhibition,"[8]; measured here: combination with cisplatin, at 0.5 µM, stronger effect = higher value",-1.03%
same,inhibition,"[8]; measured here: combination with cisplatin, at 5 µM, stronger effect = higher value",-41%
same,inhibition,"[9]; BGB combo, at 5 µM",-12%
same,inhibition,[9]; at 0.5 µM,-8.11% (inactive)
same,inhibition,"[9]; cisplatin combo, at 5 µM",0.721%
same,inhibition,[9]; [25],3.35%
same,inhibition,[9]; [26],2.19%
same,inhibition,"[9]; single agent, at 5 µM",-35.9%
same,inhibition,"[10]; BGB IC20 combo, at 0.005 µM",-23.7%
same,inhibition,"[10]; BGB IC40 combo, at 0.005 µM",-54.1%
same,inhibition,"[10]; BGB IC40 combo, at 0.05 µM",-30.8%
same,inhibition,[10]; at 0.5 µM,-1.24% (inactive)
same,inhibition,"[10]; cisplatin combo, at 0.05 µM",-30.8%
same,inhibition,"[10]; cisplatin combo, at 0.5 µM",-1.05%
same,inhibition,"[10]; cisplatin combo, at 5 µM",-22.8%
same,inhibition,"[10]; measured here: 5 uM single agent, at 5 µM",-16.3%
same,inhibition,[11]; at 0.5 µM,-15% (inactive)
same,inhibition,[11]; [24],-15.8%
same,inhibition,[11]; [27],17.7%
same,inhibition,"[11]; measured here: combination with cisplatin, at 5 µM",-65.5%
same,inhibition,[12]; at 0.5 µM,-17.6% (inactive)
same,inhibition,"[12]; measured here: with BGB IC20, at 0.5 µM",-24%
same,inhibition,"[12]; measured here: with BGB IC20, at 5 µM",20.3%
same,inhibition,"[12]; measured here: with cisplatin IC20, at 0.5 µM",-30.3%
same,inhibition,"[12]; measured here: with cisplatin IC20, at 5 µM",-20.2%
same,inhibition,"[12]; single agent, at 5 µM",-19%
same,inhibition,[13]; at 0.5 µM,-31.4% (inactive)
same,inhibition,"[13]; measured here: BGB combination, at 0.5 µM",-38.4%
same,inhibition,"[13]; measured here: BGB combination, at 5 µM",-32.4%
same,inhibition,"[13]; measured here: cisplatin combination, at 0.5 µM",-35.8%
same,inhibition,"[13]; measured here: cisplatin combination, at 5 µM",-21%
same,inhibition,[14]; at 0.5 µM,-4.18% (inactive)
same,inhibition,"[14]; cisplatin combination, at 0.5 µM",1.57%
same,inhibition,"[14]; cisplatin combination, at 5 µM",-32.1%
same,inhibition,"[14]; measured here: BGB IC40 combination 0.05 uM, at 0.05 µM",37.7%
same,inhibition,"[14]; single agent, at 5 µM",-18.6%
same,inhibition,[15]; at 0.5 µM,-22.3% (inactive)
same,inhibition,"[15]; cisplatin combo, at 5 µM",18.1%
same,inhibition,"[15]; measured here: BGB IC40 combination, at 0.05 µM",-10.1%
same,inhibition,[15]; [27],-16.8%
same,inhibition,"[15]; single agent, at 5 µM",-14.1%
same,inhibition,[16]; at 0.5 µM,-43.4% (inactive)
same,inhibition,[16]; [25],-36.9%
same,inhibition,[16]; [26],-46.6%
same,inhibition,"[16]; single agent, at 0.05 µM",-14.9%
same,inhibition,"[16]; single agent, at 5 µM",4.54%
CCOc1nc2cccc(C(=O)OC(C)OC(=O)OC3CCCCC3)c2n1Cc1ccc(-c2ccccc2-c2nn[nH]n2)cc1 (stereo not given),parasite load remaining,[6],137% (inactive) and 50.7% (inactive)
same,viability,[6],83.9% and 101%
same,inhibition,[1],2.36% (inactive)
same,fold change,[2]; [18],0.972 (inactive) and 0.852 (inactive)
same,fold change,[2]; [19],0.675 and 3.41
same,cell count,[2]; [20],8090 and 11000
same,cell count,[2]; [21],8320 and 12900
same,z-score,[7]; [22],0.432 (inactive)
same,z-score,[7]; [23],-0.0296
same,remaining NAD,[3],10 nM (inactive)
same,luciferase signal,[4],40 AU (inactive)
CCCCC/C=C\C/C=C\C/C=C\C/C=C\CCCC(=O)O,survival,[17],45.6 (inactive)
same,inhibition,[1],9.46% (inactive)
same,fold change,[2]; [18],1.06 (inactive) and 1 (inactive)
same,fold change,[2]; [19],1.01 and 0.893
same,cell count,[2]; [20],5710 and 5370
same,cell count,[2]; [21],5370 and 5360
NCCCCCCNS(=O)(=O)c1cccc2c(Cl)cccc12,inhibition,[1],8.63% (inactive)
same,fold change,[2]; [18],0.955 (inactive)
same,fold change,[2]; [19],0.859
same,cell count,[2]; [20],4060
same,cell count,[2]; [21],4250
COc1ccc(-c2cc(=O)c3c(O)c(OC)c(OC)cc3o2)cc1O,inhibition,[1],3.27% (inactive)
same,fold change,[2]; [18],1.03 (inactive)
same,fold change,[2]; [19],0.681
same,cell count,[2]; [20],5880
same,cell count,[2]; [21],5680
same,z-score,[5],0.86 (inactive)
C[C@@H]1C(=O)O[C@H]2C[C@@]34[C@H]5C[C@@H](C(C)(C)C)[C@]36[C@@H](OC(=O)[C@@H]6O)O[C@@]4(C(=O)O5)[C@]21O,parasite load remaining,[6],48.8% (inactive)
same,viability,[6],110%
same,inhibition,[1],0.379% (inactive)
same,fold change,[2]; [18],0.95 (inactive)
same,fold change,[2]; [19],1.75
same,cell count,[2]; [20],10300
same,cell count,[2]; [21],10800
same,z-score,[7]; [22],0.0275 (inactive)
same,z-score,[7]; [23],-1.08
same,z-score,[5],0.435 (inactive)
C[C@]12CC[C@H]3C(=CCc4cc(O)ccc43)[C@@H]1CCC2=O,survival,[17],2.75 (inactive)
same,parasite load remaining,[6],125% (inactive)
same,viability,[6],97.4%
same,inhibition,[1],9.47% (inactive)
same,fold change,[2]; [18],0.908 (inactive)
same,fold change,[2]; [19],1.13
same,cell count,[2]; [20],7380
same,cell count,[2]; [21],8130
same,z-score,[7]; [22],0.735 (inactive)
same,z-score,[7]; [23],0.488
same,remaining NAD,[3],10 nM (inactive)
same,luciferase signal,[4],84 AU (inactive)

# From PubChem BioAssay
